Giardia FBPA inh – qHTS Assay for Inhibitors of Fructose-1,6-bisphosphate Aldolase from Giardia Lamblia. A8B2U2. purified Giardia FBPA. Potency, µM (series often up to 59.6 µM), inactives show top-dose activity, negative = inhibition, actives largely listed as inhibitors. hit rate 0.71% among 290,000. AID 2451, 2010; further: potency means the concentration at half of the fitted maximal effect; nearly all actives have a fitted effect of over 55% in size
Target sequence (A8B2U2 whole entry, looked up): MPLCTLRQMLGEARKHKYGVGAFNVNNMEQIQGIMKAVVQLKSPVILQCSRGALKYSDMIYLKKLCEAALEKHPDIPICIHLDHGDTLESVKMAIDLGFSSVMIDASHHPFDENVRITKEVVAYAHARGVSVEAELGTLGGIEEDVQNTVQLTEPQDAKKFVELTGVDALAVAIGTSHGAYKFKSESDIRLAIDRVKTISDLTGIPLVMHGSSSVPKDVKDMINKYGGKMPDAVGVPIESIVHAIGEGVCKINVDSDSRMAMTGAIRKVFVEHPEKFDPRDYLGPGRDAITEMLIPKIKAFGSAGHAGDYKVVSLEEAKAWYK
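40 nM FBPA preincubated 10 min at RT with compound (up to 57.5 uM final), then substrate plus GAPDH/TPI/NAD/arsenate coupling and diaphorase/resazurin added. Fluorescence read after 20 min at RT, 525/598 nm.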
Pf growth 96h – Primary qHTS for delayed death inhibitors of the malarial parasite plastid, 96 hour incubation; hit rate 6.9% among 320,000; Potency, µM (series often up to 28.7 µM), for the others: top-dose activity change, negative = inhibition, hits mostly inhibitors; P. falciparum luciferase reporter growth, 96 h; further: potency means the concentration at half of the fitted maximal effect
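Readout is luminescence from an integrated firefly luciferase in P. falciparum. Red cells, 2% hematocrit and 0.05% parasitemia final, were cultured with compound through two parasite generations (96 hours) at 37 C, 5% CO2.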
Pf growth 48h – Primary qHTS for delayed death inhibitors of the malarial parasite plastid, 48 hour incubation. P. falciparum luciferase growth in erythrocytes, 48 h. Potency, µM (doses to about 28.7 µM), for the others: at the top dose activity change, negative = inhibition, hits mostly inhibitors. hit rate 5.9% among 310,000. AID 504832, 2011; further: potency means the concentration at half of the fitted maximal effect
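Cell-based growth assay: transgenic P. falciparum expressing firefly luciferase, cultured in red cells within RPMI 1640 containing 0.5% w/v Albumax, 24 mM bicarbonate and gentamycin. A drop in luciferase activity indicates inhibition.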
Sm TGR inh – qHTS Assay for the Inhibitors of Schistosoma Mansoni Peroxiredoxins. purified TGR, DTNB reduction, TNB absorbance 405 nm. Potency, µM (titrated, usually from 114 µM), for inactives: at the top dose activity change, negative = inhibition, most hits filed as inhibitors. hit rate 3% among 360,000; further: potency means the concentration at half of the fitted maximal effect; nearly all actives have a fitted effect of over 60% in size
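TGR 20 nM + NADPH 100 uM (dispensed conc.), cpd preinc 15 min RT; start with NADPH (500 uM addition) then DTNB (15 mM addition). Kinetic TNB absorbance, 405 nm filter. Four-parameter Hill fit across titration.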
HCMV antiviral – qHTS Assay for inhibitors of the human cytomegalovirus (HCMV) | HFF cells, HCMV-luciferase reporter, 72 h; stronger effect = lower value | activity change, negative = inhibition, % at 57.5 µM | hit rate 4.5% among 410,000; in the data active means activity change below about -60%; inconclusive means no clear call, values can overlap the other calls; inactive means above about -39%
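Luciferase read-out from HCMV-luciferase-infected HFFs (MOI 1 PFU/cell) 72 h post infection at 37C; compounds added after 16 h cell attachment; activity normalized between buffer-only basal and Salinomycin (10uM) inhibitor controls.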
Active calls of the source: *; [ ] = dose if it differs, or a comment. Compounds with a hit are over-represented: about 14% of the library has one in this group of screens. Unless noted, the call rests on the fitted dose curve; in most records, active means well fitted curve in the direction sought with a large enough effect; inconclusive means small, poorly fitted or top-dose-only effect, or another doubt; inactive means no such curve, though single readings can be large; an effect the other way counts as inactive or inconclusive. On the % scale 0 is the no-effect control and ±100 the full control effect.

What do the screens show for `CC(C)OCCCn1c(=O)c2ccccc2n2c(CCC(=O)NCc3ccccn3)nnc12`?
Pf growth 96h: inconclusive; Pf growth 48h: -11%; Sm TGR inh: 3%; HCMV antiviral: -2

Results for Cc1ccc(NC(=O)N(C2=NCC(C)S2)c2ccccc2)cc1 (centres undefined) ?
HCMV antiviral: -24

How did Fc1ccc(Nc2cc3[nH]c(-c4ccccc4)cc3cn2)cc1 do in these assays?
HCMV antiviral: -6

What do the screens show for `CCOC(=O)c1[nH]c2ccc(Br)cc2c1NC(=O)CCN1CCN(C(=O)OCC)CC1`?
Giardia FBPA inh: -4%[12.9 µM]; Pf growth 96h: 9%; Pf growth 48h: 10µM*; Sm TGR inh: 9%; HCMV antiviral: 52

Results for Cc1nc(NC(=O)/C=C/c2ccccc2)sc1C(=O)N(C)C ?
Giardia FBPA inh: 3%; Pf growth 96h: 43%; Pf growth 48h: 137%; Sm TGR inh: -5%; HCMV antiviral: 43

Results for COc1cn(-c2ccccc2)nc1C(=O)OCC(=O)Nc1ccc(C)c(C)c1 ?
Pf growth 96h: -3%; Pf growth 48h: 7%; Sm TGR inh: 0%; HCMV antiviral: 8

Results for COc1ccc(N(C)S(=O)(=O)c2cccc(C(=O)N3CCN(Cc4ccc5c(c4)OCO5)CC3)c2)cc1 ?
Pf growth 96h: 13µM*; Pf growth 48h: inconclusive; Sm TGR inh: 2%; HCMV antiviral: -10

What do the screens show for `COc1cc(OC)c(C(=O)OC(C)C(=O)Nc2cccc(C(F)(F)F)c2)cc1OC` (centres undefined)?
Giardia FBPA inh: -3%; Pf growth 96h: 9.3µM*; Pf growth 48h: inconclusive; Sm TGR inh: 2%; HCMV antiviral: -32

How did COc1ccc(CC(C)CC(=O)NCCc2ccc(OC)c(OC)c2)cc1 (centres undefined) do in these assays?
Giardia FBPA inh: 5%; Pf growth 96h: inconclusive; Pf growth 48h: -12%; Sm TGR inh: -10%; HCMV antiviral: -61*

Results for C[C@@H]1CN([C@H](C)CO)C(=O)CCCn2nncc2CO[C@@H]1CN(C)C(=O)Nc1ccccc1 ?
HCMV antiviral: -9

How did CCc1ccc(CNC(=O)C2CCCN(c3nn4c(=O)cc(C)nc4s3)C2)cc1 (centres undefined) do in these assays?
Giardia FBPA inh: -11%; Pf growth 96h: inconclusive; Pf growth 48h: inconclusive; Sm TGR inh: 4%; HCMV antiviral: 4

What do the screens show for `Cc1nc2ccc(-c3nc4ccccc4o3)cc2[nH]1`?
Giardia FBPA inh: 4%; Pf growth 96h: inconclusive; Pf growth 48h: 168%; Sm TGR inh: 13%; HCMV antiviral: 139

How did COc1ccc(S(=O)(=O)NCCc2cn3nc(C)c(C)nc3n2)cc1C do in these assays?
Pf growth 96h: inconclusive; Pf growth 48h: -16%; Sm TGR inh: 45µM*; HCMV antiviral: 32

What do the screens show for `O=C(O)C[CH2][Ge](=[O])[O][Ge](=[O])[CH2]CC(=O)O`?
Pf growth 96h: -4%; Pf growth 48h: -2%

What do the screens show for `O=C(O)c1ccccc1O[C@@H]1O[C@H](C(=O)O)[C@@H](O)[C@H](O)[C@H]1O`?
Giardia FBPA inh: 0%

Results for CN(C)c1ccc(-c2nc(NC3CCNCC3)c3ccccc3n2)cc1 ?
Giardia FBPA inh: -23%

What do the screens show for `CC1CCN(C(=O)CN2C(=O)C(=O)N(C)C2=O)c2ccccc2S1` (centres undefined)?
Pf growth 96h: 26%; Pf growth 48h: 19%; Sm TGR inh: -19%; HCMV antiviral: 16

Results for COc1ccc(S(=O)(=O)N2CCCCCC2)cc1C(=O)N(C)CCOc1ccc(Cl)cc1 ?
Pf growth 96h: inconclusive; Pf growth 48h: 13µM*; Sm TGR inh: 3%; HCMV antiviral: -39

Source: PubChem BioAssay
